The values that follow come from the supplement of paper PMC12645437, “Orthogonal IMiD-Degron Pairs Induce Selective Protein Degradation in Cells” (ACS Chemical Biology, 2025).

Whole data set: some 8,300 sequences, median “log2 fold change of degron read counts, EGFP-low vs EGFP+ sorted cells (limma voom), compound-induced degradation” near -1.1, cut for the highest 2% near 3.2. The full list was thinned out, with the highest values kept by preference.

The target in this assay is T1, CRBN, Q96SW2.
T1 chain: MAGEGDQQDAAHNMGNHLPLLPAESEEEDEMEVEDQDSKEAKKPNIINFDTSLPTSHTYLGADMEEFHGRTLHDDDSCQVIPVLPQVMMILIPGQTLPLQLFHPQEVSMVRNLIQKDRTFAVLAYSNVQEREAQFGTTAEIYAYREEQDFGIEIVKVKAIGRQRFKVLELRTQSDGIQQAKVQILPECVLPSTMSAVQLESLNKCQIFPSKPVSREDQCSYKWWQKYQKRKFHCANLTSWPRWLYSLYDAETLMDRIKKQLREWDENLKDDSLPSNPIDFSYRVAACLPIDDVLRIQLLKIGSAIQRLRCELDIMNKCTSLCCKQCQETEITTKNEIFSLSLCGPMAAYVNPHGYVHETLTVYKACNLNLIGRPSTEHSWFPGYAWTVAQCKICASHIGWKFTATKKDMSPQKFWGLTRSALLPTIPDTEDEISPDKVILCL
Description: log2 fold change of degron read counts, EGFP-low vs EGFP+ sorted cells (limma voom), compound-induced degradation; higher = more compound-induced degradation of the degron-EGFP fusion; degrons are variants of IKZF1/3 zinc finger 2; compound dose not given here. To be noted: Jurkat, 18 h.

Setting [1] is: compound: compound 19 (5-tert-butyl-thalidomide).
[2] abbreviates: compound: compound 22 (5-morpholino-thalidomide).
Where [3] appears, read: compound: compound 33 (diphenyl IMiD analogue).
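Also: pooled lentiviral library of zinc finger degron-EGFP fusions in mCherry-positive Jurkat cells, FACS-sorted after compound exposure, with degron abundance counted by next-generation sequencing.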

FICNQCGAAFTQKGNLLRHIKL [46F_47I_49N_50Q_52G_53A_54A_55F_67L_, Q9UKT9]: the “log2 fold change of degron read counts” value under setting [1] was -2.19, the “log2 fold change of degron read counts” value under setting [2] was -0.99, the “log2 fold change of degron read counts” value under setting [3] is -0.297 and the “log2 fold change of degron read counts” value (compound: thalidomide) is -0.649.
The like results for LCCEICGFNCTQKGNLLRHIKL [46L_47C_49E_50I_52G_53F_54N_55C_67L_, Q9UKT9] were, in that order, -0.957, -1.02, 0.0485 and 0.0948.
The like results for FECPICGAKFTQKGNLLRHIKL [46F_47E_49P_50I_52G_53A_54K_55F_67L_, Q9UKT9] were, in that order, 0.543, -0.648, 0.0161 and 3.
On to FSCNICGAEFTQKGNLLRHIKL [46F_47S_49N_50I_52G_53A_54E_55F_67L_, Q9UKT9], for which the “log2 fold change of degron read counts” value reads like this: under setting [1], -0.854; under setting [2], 0.252; under setting [3], 0.443; (compound: thalidomide) 0.069.
The like results for FVCEICGAMFTQKGNLLRHIKL [46F_47V_49E_50I_52G_53A_54M_55F_67L_, Q9UKT9] were, in that order, 0.202, 0.968, 1.67 and 2.16.
The like results for FVCEICGADFTQKGNLLRHIKL [46F_47V_49E_50I_52G_53A_54D_55F_67L_, Q9UKT9] were, in that order, -1.49, -0.553, -0.517 and 0.943.
As to FYCEICGADFTQKGNLLRHIKL [46F_47Y_49E_50I_52G_53A_54D_55F_67L_, Q9UKT9], the “log2 fold change of degron read counts” value runs as follows: under setting [1], 1.04; under setting [2], 1.57; under setting [3], 0.298; (compound: thalidomide) -1.13.
On the same counts, the results for FMCEICGHPFTQKGNLLRHIKL [46F_47M_49E_50I_52G_53H_54P_55F_67L_, Q9UKT9] are -1.77, -1.41, 0.426 and -0.396.
Take FMCEICGAPFTQKGNLLRHIKL [46F_47M_49E_50I_52G_53A_54P_55F_67L_, Q9UKT9]: the “log2 fold change of degron read counts” value was found to be 3.59 under setting [1], 3.43 under setting [2], 3.13 under setting [3] and 2.94 (compound: thalidomide).
On the same counts, the results for FYCEICGAPFTQKGNLLRHIKL [46F_47Y_49E_50I_52G_53A_54P_55F_67L_, Q9UKT9] are 3.86, 3.74, 3.06 and 2.44.
FYCEQCGAPFTQKGNLLRHIKL [46F_47Y_49E_50Q_52G_53A_54P_55F_67L_, Q9UKT9]: the “log2 fold change of degron read counts” value by setting is: under setting [1], 1.97; under setting [2], 1.06; under setting [3], 0.568; (compound: thalidomide) -1.07.
The like results for FFCEICGAPFTQKGNLLRHIKL [46F_47F_49E_50I_52G_53A_54P_55F_67L_, Q9UKT9] were, in that order, 3.4, 3.34, 2.28 and 1.95.
The like results for FFCEICGADFTQKGNLLRHIKL [46F_47F_49E_50I_52G_53A_54D_55F_67L_, Q9UKT9] were, in that order, 0.436, 1.48, -0.411 and -0.679.
The like results for FMCEICGADFTQKGNLLRHIKL [46F_47M_49E_50I_52G_53A_54D_55F_67L_, Q9UKT9] were, in that order, -1.98, -1.6, 1.99 and -0.153.
Consider FFCEICGHPFTQKGNLLRHIKL [46F_47F_49E_50I_52G_53H_54P_55F_67L_, Q9UKT9], for which the “log2 fold change of degron read counts” value is, setting by setting: under setting [1], 0.211; under setting [2], -0.726; under setting [3], -0.864; (compound: thalidomide) -1.23.
On to FVCEICGAPFTQKGNLLRHIKL [46F_47V_49E_50I_52G_53A_54P_55F_67L_, Q9UKT9], for which the “log2 fold change of degron read counts” value is, setting by setting: under setting [1], 3.26; under setting [2], 3.62; under setting [3], 2.49; (compound: thalidomide) 3.65.
The like results for FQCPQCGAMFTQKGNLLRHIKL [46F_47Q_49P_50Q_52G_53A_54M_55F_67L_, Q9UKT9] were, in that order, -1.88, -0.122, 0.828 and 2.53.
On the same counts, the results for LCCNQCGFMCTQKGNLLRHIKL [46L_47C_49N_50Q_52G_53F_54M_55C_67L_, Q9UKT9] are -1.73, -2.27, -1.57 and -1.43.
